Measurements from PubChem BioAssay (EPA / NIEHS).
Records with an inconclusive call do not appear. Calls of active or inactive are those of the source. Rule for the calls: active = hit-call score of the fitted dose curve at least 0.9, where 1 is the maximum; inconclusive = response in the unintended direction; inactive = score below 0.9.

Molecular target: Retinoic acid receptor alpha (Homo sapiens) (UniProt P10276)
Assay: NVS_NR_hRAR_Antagonist: NovaScreen (NVS) Nuclear Receptor Binding Assay for human Retinoic Acid Alpha Receptor Antagonism (RAR) (AID 2283358)
In short: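 RARalpha antagonism was read by TR-FRET as loss of binding signal versus DMSO, 2 h after chemical addition, in a biochemical format. Single-concentration duplicates (25 uM) were run first, and actives were retested in concentration series.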

Retinoic acid receptor alpha (Homo sapiens), sequence (P10276 whole entry, looked up): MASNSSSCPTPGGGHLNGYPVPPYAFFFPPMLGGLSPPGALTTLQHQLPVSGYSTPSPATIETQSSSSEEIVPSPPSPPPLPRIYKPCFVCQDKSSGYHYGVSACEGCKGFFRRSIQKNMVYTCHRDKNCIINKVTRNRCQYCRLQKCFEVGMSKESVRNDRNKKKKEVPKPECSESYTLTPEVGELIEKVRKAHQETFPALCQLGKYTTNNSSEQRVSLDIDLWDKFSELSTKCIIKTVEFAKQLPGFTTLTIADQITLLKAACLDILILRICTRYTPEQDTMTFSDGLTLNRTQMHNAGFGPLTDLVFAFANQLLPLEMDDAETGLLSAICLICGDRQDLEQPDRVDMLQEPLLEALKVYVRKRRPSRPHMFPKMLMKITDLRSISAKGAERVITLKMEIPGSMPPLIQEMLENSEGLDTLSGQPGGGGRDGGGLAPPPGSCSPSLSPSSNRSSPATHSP

| SMILES | outcome |
| --- | --- |
| COc1ccc(C(c2ccc(OC)cc2)C(Cl)(Cl)Cl)cc1 | inactive |
| N#Cc1nn(-c2c(Cl)cc(C(F)(F)F)cc2Cl)c(N)c1S(=O)C(F)(F)F (configuration not stated) | inactive |
| COP(=S)(OC)Oc1nc(Cl)c(Cl)cc1Cl | inactive |
| CCCCOC(=O)c1ccccc1C(=O)OCCCC | inactive |
| COC(=O)c1ccccc1C(=O)OC | inactive |
| CC(Oc1ccc(Cl)cc1Cl)C(=O)O (configuration not stated) | inactive |
| CO/C=C(/C(=O)OC)c1ccccc1Oc1cc(Oc2ccccc2C#N)ncn1 | inactive |

Molecular target: human Peroxisome Proliferator-activated Receptor alpha (PPARa), PPARA (gene 5465) (UniProt Q07869)
Sequence (Q07869 whole entry, looked up): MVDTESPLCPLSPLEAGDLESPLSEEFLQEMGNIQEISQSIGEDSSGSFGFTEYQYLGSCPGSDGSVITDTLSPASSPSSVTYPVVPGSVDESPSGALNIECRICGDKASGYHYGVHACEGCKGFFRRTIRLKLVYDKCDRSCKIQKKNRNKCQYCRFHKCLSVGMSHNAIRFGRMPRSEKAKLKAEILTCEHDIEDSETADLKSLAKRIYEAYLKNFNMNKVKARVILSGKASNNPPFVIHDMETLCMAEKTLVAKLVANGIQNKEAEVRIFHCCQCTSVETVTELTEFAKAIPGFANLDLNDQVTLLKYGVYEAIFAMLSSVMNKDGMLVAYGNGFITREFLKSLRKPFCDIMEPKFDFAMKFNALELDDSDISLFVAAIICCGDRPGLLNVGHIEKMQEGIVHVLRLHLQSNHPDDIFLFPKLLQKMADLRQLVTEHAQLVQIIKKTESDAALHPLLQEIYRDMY
Assay: NVS_NR_hPPARa: NovaScreen (NVS) Nuclear Receptor Binding Assay for human Peroxisome Proliferator-activated Receptor alpha (PPARa) (AID 2283359);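 note: activity means loss of TR-FRET signal versus DMSO baseline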
In short: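 Loss of TR-FRET binding signal relative to DMSO was measured 1 h after chemical addition to extracted receptor protein. Chemicals were first tested in duplicate at 25 uM, and actives were followed up in concentration series.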

| SMILES | outcome | AC50 |
| --- | --- | --- |
| COc1ccc(C(c2ccc(OC)cc2)C(Cl)(Cl)Cl)cc1 | inactive |  |
| CCCN(CCC)c1c([N+](=O)[O-])cc(S(N)(=O)=O)cc1[N+](=O)[O-] | inactive |  |
| C=CC1(C)OC(=O)N(c2cc(Cl)cc(Cl)c2)C1=O (configuration not stated) |  | 37.4 µM (active) |
| N#Cc1cc(Br)c(O)c(Br)c1 | inactive |  |
| CCCCNC(=O)OCC#CI |  | 6.55 µM (active) |

Molecular target: PGR (gene 5241) (UniProt P06401)
Sequence (P06401 whole entry, looked up): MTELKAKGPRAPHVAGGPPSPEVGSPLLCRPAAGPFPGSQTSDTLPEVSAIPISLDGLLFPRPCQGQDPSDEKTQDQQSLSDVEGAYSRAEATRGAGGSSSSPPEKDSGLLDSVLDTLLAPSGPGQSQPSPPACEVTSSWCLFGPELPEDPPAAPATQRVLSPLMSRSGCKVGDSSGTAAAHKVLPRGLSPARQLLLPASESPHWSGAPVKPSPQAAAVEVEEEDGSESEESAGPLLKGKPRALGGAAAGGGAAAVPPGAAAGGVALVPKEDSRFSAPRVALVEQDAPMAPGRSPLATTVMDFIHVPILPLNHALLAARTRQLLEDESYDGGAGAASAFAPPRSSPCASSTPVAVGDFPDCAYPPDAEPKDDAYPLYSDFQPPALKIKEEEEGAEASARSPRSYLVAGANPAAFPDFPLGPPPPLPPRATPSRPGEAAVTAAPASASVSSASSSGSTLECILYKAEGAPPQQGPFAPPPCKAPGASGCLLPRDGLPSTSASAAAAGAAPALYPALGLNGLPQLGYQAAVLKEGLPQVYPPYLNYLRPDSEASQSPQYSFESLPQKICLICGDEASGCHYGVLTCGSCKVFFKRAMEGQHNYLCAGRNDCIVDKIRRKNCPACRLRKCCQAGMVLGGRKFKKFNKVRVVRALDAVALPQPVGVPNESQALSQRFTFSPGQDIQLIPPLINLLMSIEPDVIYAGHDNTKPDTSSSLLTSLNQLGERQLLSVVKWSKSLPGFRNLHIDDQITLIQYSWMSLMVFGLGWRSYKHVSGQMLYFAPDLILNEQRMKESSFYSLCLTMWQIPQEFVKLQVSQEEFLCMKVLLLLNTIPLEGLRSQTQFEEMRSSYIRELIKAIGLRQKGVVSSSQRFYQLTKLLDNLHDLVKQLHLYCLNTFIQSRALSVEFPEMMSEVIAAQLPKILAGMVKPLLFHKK
Assay: NVS_NR_hPR: NovaScreen (NVS) Nuclear Receptor Binding Assay for human Progestron Receptor (PR) (AID 2283360);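 note: active means loss of bound radioligand signal versus DMSO baseline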
In short: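 T47D-derived receptor preparation, cell-free, with tritiated or iodinated radioligand displacement measured by scintillation 18 h post-dosing. Single 25 uM duplicate screen, then concentration series; signal loss relative to DMSO.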

| SMILES | outcome | AC50 |
| --- | --- | --- |
| CCCCOC(=O)c1ccccc1C(=O)OCCCC | inactive |  |
| CCNc1nc(Cl)nc(NC(C)C)n1 | inactive |  |
| COC(=O)c1ccccc1C(=O)OC | inactive |  |
| CCCN(CCC)c1c([N+](=O)[O-])cc(S(N)(=O)=O)cc1[N+](=O)[O-] |  | 4.36 µM (active) |
| CON(C)C(=O)Nc1ccc(Cl)c(Cl)c1 | inactive |  |
| CCCCNC(=O)OCC#CI | inactive |  |
| CO/C=C(/C(=O)OC)c1ccccc1Oc1cc(Oc2ccccc2C#N)ncn1 | inactive |  |
| CCOC(=O)CC(SP(=S)(OC)OC)C(=O)OCC (configuration not stated) | inactive |  |

Molecular target: human Thyroid Receptor Alpha (TRa), THRA (gene 7067) (UniProt P10827)
Sequence (P10827 whole entry, looked up): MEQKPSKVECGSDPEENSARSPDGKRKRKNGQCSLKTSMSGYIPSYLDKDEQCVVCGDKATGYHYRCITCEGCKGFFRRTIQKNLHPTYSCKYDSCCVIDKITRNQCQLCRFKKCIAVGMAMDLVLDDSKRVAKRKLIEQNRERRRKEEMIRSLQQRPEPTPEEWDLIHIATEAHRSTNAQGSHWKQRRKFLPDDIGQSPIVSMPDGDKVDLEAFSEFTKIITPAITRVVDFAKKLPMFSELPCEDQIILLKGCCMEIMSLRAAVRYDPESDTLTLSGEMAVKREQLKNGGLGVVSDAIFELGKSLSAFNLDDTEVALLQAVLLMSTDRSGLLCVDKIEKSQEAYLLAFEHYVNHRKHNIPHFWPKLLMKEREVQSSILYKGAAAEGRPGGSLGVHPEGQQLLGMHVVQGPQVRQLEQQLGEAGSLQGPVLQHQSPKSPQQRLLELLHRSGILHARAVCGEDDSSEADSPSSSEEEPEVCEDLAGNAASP
Assay: NVS_NR_hTRa_Antagonist: NovaScreen (NVS) Nuclear Receptor Binding Assay for human Thyroid Receptor Alpha Antagonism (TRa) (AID 2283362);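 note: activity is loss of signal relative to DMSO baseline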
In short: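 Extracted protein, cell-free; 1 h incubation after dosing; AlphaLISA chemiluminescence binding readout. DMSO = baseline/neg ctrl; signal loss = activity. Primary: duplicate, 25 uM; secondary: conc. series on actives.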

| SMILES | outcome | AC50 |
| --- | --- | --- |
| COc1ccc(C(c2ccc(OC)cc2)C(Cl)(Cl)Cl)cc1 | inactive |  |
| CCCCOC(=O)c1ccccc1C(=O)OCCCC |  | 0.111 µM (active) |
| CCNc1nc(Cl)nc(NC(C)C)n1 | inactive |  |
| CCCN(CCC)c1c([N+](=O)[O-])cc(S(N)(=O)=O)cc1[N+](=O)[O-] | inactive |  |
| CCCCNC(=O)OCC#CI | inactive |  |
| CCCCC(CC)COC(=O)c1ccccc1C(=O)OCC(CC)CCCC (configuration not stated) | inactive |  |
| CO/C=C(/C(=O)OC)c1ccccc1Oc1cc(Oc2ccccc2C#N)ncn1 | inactive |  |

Molecular target: Nuclear receptor subfamily 1 group I member 2 (Homo sapiens) (UniProt O75469)
Sequence (O75469 whole entry, looked up): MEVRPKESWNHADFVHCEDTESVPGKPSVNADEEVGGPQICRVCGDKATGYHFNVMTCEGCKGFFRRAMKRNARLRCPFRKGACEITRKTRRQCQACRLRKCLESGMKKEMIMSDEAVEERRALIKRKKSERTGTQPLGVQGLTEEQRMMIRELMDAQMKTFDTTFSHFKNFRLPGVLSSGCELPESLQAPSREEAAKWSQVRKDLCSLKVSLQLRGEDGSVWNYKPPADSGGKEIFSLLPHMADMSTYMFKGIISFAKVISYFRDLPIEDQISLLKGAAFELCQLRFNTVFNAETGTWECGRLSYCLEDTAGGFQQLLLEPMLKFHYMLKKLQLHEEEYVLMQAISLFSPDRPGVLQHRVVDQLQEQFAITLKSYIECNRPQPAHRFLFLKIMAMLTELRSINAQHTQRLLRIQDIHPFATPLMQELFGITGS
Assay: NVS_NR_hPXR: NovaScreen (NVS) Nuclear Receptor Binding Assay for human Pregnane X Receptor (PXR) (AID 2283365);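 note: a drop in FRET signal versus DMSO baseline means the compound binds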
In short: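 Human PXR protein, cell-free; compound added, incubated 2 h, TR-FRET read. Signal decrease vs DMSO = binding. Screened 25 uM duplicate, actives re-run as dilution series.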

| SMILES | outcome | AC50 |
| --- | --- | --- |
| COc1ccc(C(c2ccc(OC)cc2)C(Cl)(Cl)Cl)cc1 | inactive |  |
| CCCCOC(=O)c1ccccc1C(=O)OCCCC | inactive |  |
| CCCN(CCC)c1c([N+](=O)[O-])cc(S(N)(=O)=O)cc1[N+](=O)[O-] |  | 6.68 µM (active) |
| CON(C)C(=O)Nc1ccc(Cl)c(Cl)c1 | inactive |  |
| CO/C=C(/C(=O)OC)c1ccccc1Oc1cc(Oc2ccccc2C#N)ncn1 | inactive |  |

Molecular target: guinea pig Sigma Receptor, Non-selective Binding, SIGMAR1 (gene 100135589) (UniProt Q60492)
Sequence (Q60492 whole entry, looked up): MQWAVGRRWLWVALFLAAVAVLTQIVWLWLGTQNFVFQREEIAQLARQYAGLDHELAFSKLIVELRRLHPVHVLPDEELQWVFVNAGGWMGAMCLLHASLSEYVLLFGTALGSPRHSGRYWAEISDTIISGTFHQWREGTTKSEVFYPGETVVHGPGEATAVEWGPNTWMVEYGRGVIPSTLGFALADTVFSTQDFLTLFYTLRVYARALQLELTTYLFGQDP
Assay: NVS_OR_gSIGMA_NonSelective: NovaScreen (NVS) Nuclear Receptor Binding Assay for guinea pig Sigma Receptor, Non-selective Binding (AID 2283367)
In short: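 Guinea pig brain membrane sigma sites were labelled with a radioligand, and bound radioactivity was counted after filtration 1 h post-dose. Compounds were screened at 25 uM in duplicate, then retested as concentration series when active.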

| SMILES | outcome | AC50 |
| --- | --- | --- |
| N#Cc1nn(-c2c(Cl)cc(C(F)(F)F)cc2Cl)c(N)c1S(=O)C(F)(F)F (configuration not stated) | inactive |  |
| CON(C)C(=O)Nc1ccc(Cl)c(Cl)c1 |  | 12 µM (active) |
| OC(c1ccc(Cl)cc1)(c1cncnc1)c1ccccc1Cl (configuration not stated) | inactive |  |
| CCc1nn(C)c(C(=O)NCc2ccc(C(C)(C)C)cc2)c1Cl |  | 16.2 µM (active) |
| CCOC(=O)CC(SP(=S)(OC)OC)C(=O)OCC (configuration not stated) |  | 11.4 µM (active) |
